# Assay outcomes deposited in PubChem BioAssay by National Center for Advancing Translational Sciences (NCATS).
# This is a sample that favours compounds with a hit; in the whole collection about 17% have one here.
# HepG2 viability = qHTS for Inhibitors of TGF-b: Cytotox Counterscreen; HepG2 CAGA-GFP viability, ATP luminescence, 18 h; Potency, µM (titrated, usually from 46.1 µM), without a hit: at the top dose activity change, negative = cytotoxicity, usual class: cytotoxic; hit rate 0.76% among 410,000
#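 CellTiter-Glo luminescence gave cytotoxicity after 18 hours at 37 degrees C. The cells were HepG2 CAGA-GFP in 1% FBS DMEM, stimulated with 500 pg/mL TGF-beta after compound addition. %Activity was normalised to no-cell wells (complete cell-killing) and DMSO (no toxicity), and curves were fitted and classified.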
# HT1080-NT tox = qHTS for induction of synthetic lethality in tumor cells producing 2HG: qHTS for the HT-1080-NT fibrosarcoma cell line; Potency, µM (highest dose often 46.1 µM), inactives show at the highest dose activity, negative = less viability, most hits filed as cytotoxic; HT-1080-NT fibrosarcoma viability, CellTiter-Glo ATP luminescence, 48 h; hit rate 1.6% among 360,000;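 further: NT is the 2HG producing partner of a matched IDH1 knockdown line; 0% = DMSO-treated cells and -100% = media-only wells without cells; nearly all actives have a fitted effect of over 55% in size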
#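 Toxicity toward the 2HG-producing NT line was scored as %Activity, normalised to DMSO and no-cell wells, from CellTiter-Glo luminescence after 48 hours' treatment.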
# TDP1 cell CPT = qHTS for Inhibitors of human tyrosyl-DNA phosphodiesterase 1 (TDP1): qHTS in cells in presence of CPT; chicken DT40 Tdp1-/-;hTDP1 cells + 20 nM CPT, ATP luminescence, 48 h; Potency, µM (highest dose often 46.2 µM), for inactives: at the highest dose activity change, negative = growth inhibition, hits mostly inhibitors; hit rate 12% among 420,000; AID 686979, 2013; further: on the % scale 0 is the no-effect control and ±100 the full control effect; nearly all actives have a fitted effect of over 55% in size
#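 Chicken DT40 Tdp1-/- cells stably complemented with human TDP1 were seeded at 400 cells/well in medium containing 20 nM camptothecin, exposed to pin-transferred compounds, and grown at 37 °C for at least 48 hr. Viability was read as ATP luminescence.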
# HT1080 IDH1KD tx = qHTS for induction of synthetic lethality in tumor cells producing 2HG: qHTS for the HT-1080-IDH1KD cell line; Potency, µM (series often up to 46.1 µM), without a hit: at the top dose activity, negative = toxicity, most hits filed as cytotoxic; hit rate 2% among 360,000; HT-1080 IDH1 knockdown viability, ATP luminescence, 48 h;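 further: 0% = DMSO wells and -100% = cell-free medium wells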
#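 In this qHTS, HT-1080 cells depleted of IDH1 are exposed for 48 h at 37 °C to compound titrations. Toxicity is scored from CellTiter-Glo luminescence, with DMSO as full viability and medium alone as none.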
# DT40 TDP1 no CPT = qHTS for Inhibitors of human tyrosyl-DNA phosphodiesterase 1 (TDP1): qHTS in cells in absence of CPT; hit rate 15% among 420,000; DT40 Tdp1-/- hTDP1 cells, no CPT, ATP luminescence, 48 h; Potency, µM (titrated, usually from 46.2 µM), without a hit: top-dose activity change, negative = growth inhibition, usual class: inhibitors; AID 686978, 2013; further: on the % scale 0 is the no-effect control and ±100 the full control effect; nearly all actives have a fitted effect of over 55% in size
#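 Growth kinetics read by CellTiter-Glo luminescence after ≥48 hr at 37 °C. Cells: DT40 Tdp1-/- stably carrying human TDP1, 400 per well, compound exposure in the absence of CPT (DMSO vehicle).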
# TGFb SMAD3 inh = qHTS for Inhibitors of TGF-b; HepG2 CAGA-GFP TGF-b/SMAD3 reporter, GFP fluorescence, 18 h; TGF-beta stimulated, 500 pg/mL final; Potency, µM (series often up to 46.1 µM), for inactives: top-dose activity, negative = inhibition, usual class: inhibitors; hit rate 1.2% among 410,000; AID 588855, 2011; further: on the % scale 0 is the no-effect control and ±100 the full control effect; nearly all actives have a fitted effect of over 65% in size
#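 Smad-responsive CAGA-GFP expression was quantified in HEPG2 cells exposed to compounds and 500 pg/mL final TGF-beta for 18 h at 37 degrees C; unstimulated wells defined full inhibition.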
# * marks the source's active call; other numbers are inactive results; ? = inconclusive; nt = no result given; [ ] = remark or other dose. The call rests on the fitted dose curve; in most records, active means well fitted curve in the direction sought with a large enough effect; inconclusive means small, poorly fitted or top-dose-only effect, or another doubt; inactive means no such curve, though single readings can be large; an effect the other way counts as inactive or inconclusive. Potency means the concentration at half of the fitted maximal effect.
SMILES,HepG2 viability,HT1080-NT tox,TDP1 cell CPT,HT1080 IDH1KD tx,DT40 TDP1 no CPT,TGFb SMAD3 inh
CCN1C(=O)[C@H]2[C@@H](c3ccc(C)cc3)N3C(=O)N(c4ccccc4)C(=O)[C@@]3(Cc3ccc(Cl)cc3)[C@H]2C1=O,-48.8%,-3.5%,?,-0.1%,?,-16.0%
COc1ccccc1/C=C/C=N/n1c(COc2ccccc2)n[nH]c1=S,-2.0%,5.4%,?,18.6%,14.6µM*,?
CCOC(=O)c1nnn(CC(=O)Nc2cccc(Cl)c2C)c1C(=O)OCC,-10.7%,0.5%,?,-1.4%,-3.2%,-0.1%
C[C@@H](CSc1ccccc1)CN1CC[C@H](NC(=O)OCc2ccccc2)CCC1=O,-26.5%,-2.1%,?,2.1%,10µM*,-26.4%
C=CC[C@H](CC(=O)N(CCO)Cc1ccccc1)C(=O)N[C@@H](C)COC(=O)[C@H](CC=C)CC(=O)OC(C)(C)C,-22.7%,1.2%,?,3.2%,?,?
O=C(NCCC1CCCCN1S(=O)(=O)c1ccccc1)C(=O)NCc1ccncc1 (centres undefined),-12.1%,-5.3%,5.7%,-0.5%,?,1.2%
C1=Nc2c(NCc3ccccc3)ncnc2Oc2ccccc21,-36.3%,-3.3%,3.66µM*,?,1.03µM*,-8.1%
Cc1ccc(S(=O)(=O)N2CCN(CCC#N)CC2)cc1,-18.2%,17.4%,-3.2%,16.7%,6.3%,-5.6%
COc1cccc(CCc2nnc(CCC(=O)NCCC3CCCCO3)o2)c1 (centres undefined),8.4%,18.8%,10.9%,7.9%,19.4%,13.4%
CSc1ncc(Cl)c(C(=O)N(Cc2ccc(C(C)C)cc2)C2CCS(=O)(=O)C2)n1 (centres undefined),-30.6%,nt,?,nt,?,-33.9%
COC(=O)c1ccc2nc(-c3cccc(Br)c3)c(Cc3ccccc3OC)n2c1,nt,9.9%,?,11.6µM*,20.6µM*,nt
CCC(c1nnnn1-c1ccc(OC)cc1)N1CCN(C/C=C/c2ccccc2)CC1 (centres undefined),-7.1%,-17.3%,20.6µM*,-13.9%,?,?
CCCCn1c(N)c(N(CCOC)C(=O)CSc2nnc(-c3ccco3)n2CC)c(=O)[nH]c1=O,-32.1%,-1.2%,4.1%,-1.7%,0.8%,-14.3%
Cc1c(C(=O)Oc2ccc(Br)cc2)sc2ncn(Cc3ccccc3F)c(=O)c12,-26.1%,nt,-6.9%,nt,-12.9%,-21.0%
COc1cccc(NS(=O)(=O)c2cc(-c3cnc(C4CC4)o3)ccc2C)c1,-26.8%,nt,0.92µM*,nt,0.581µM*,2µM*
Cc1cccc(C)c1N1CC(c2nc3ccccc3n2CC(=O)OC(C)C)CC1=O (centres undefined),-3.0%,nt,?,nt,16.4µM*,?
O=C(c1ccoc1)N1CCN(c2cc(-c3ccccc3)nc3cc(-c4ccc(Br)cc4)nn23)CC1,-3.6%,1.7%,11.6µM*,-1.9%,5.8µM*,-1.9%
CCc1cccc(C)c1NC(=O)c1cnn(-c2ccc(OC)cc2)c1C1CCN(C(=O)OC(C)(C)C)CC1,5.2%,nt,18.4µM*,nt,18.4µM*,?
COCCCNC(=O)C1CCCN(c2ncnc3onc(C)c23)C1 (centres undefined),-2.2%,nt,18.4µM*,nt,?,-17.1%
COc1ccc(-c2nn(-c3ccccc3)cc2CNCCN2CCOC2=O)c(F)c1,-7.4%,-1.3%,?,-15.5%,?,3.0%
CCC1(CC)C(=O)C2=C3C1[C@H](C(=O)OC)C=C(C(=O)OC)C[C@H]3[C@H]1C(=O)N(CC(=O)OC)C(=O)[C@H]1[C@H]2C (some centres undefined),-20.2%,5.6%,-12.1%,7.9%,-0.3%,-1.2%
CN(C)c1ccc(/C=C/c2ccnc3ccccc23)cc1O,-49.7%,nt,11.2µM*,nt,10µM*,97.7%
O=C(NCC1(N2CCOCC2)CCCCC1)c1cnn(-c2nccc(-c3cccs3)n2)c1C1CC1,nt,nt,?,nt,20.6µM*,nt
CCn1c(=NC(=O)c2ccc3c(c2)OCCO3)sc2c(C)ccc(OC)c21,-2.5%,nt,?,nt,23.1µM*,-8.5%
O=C(CC1SC(=Nc2ccccc2)N(CCc2c[nH]c3ccccc23)C1=O)Nc1ccccc1F (centres undefined),-24.4%,?,?,20.6µM*,?,?
SMILES,HepG2 viability,HT1080-NT tox,TDP1 cell CPT,HT1080 IDH1KD tx,DT40 TDP1 no CPT,TGFb SMAD3 inh
O=c1[nH]cnc2n[nH]nc12,20.8%,nt,-7.7%,nt,?,15.7%
O=C1CC(SCc2nc3ccccc3[nH]2)C(=O)N1c1ccc(Cl)cc1 (centres undefined),1.8%,9.9%,?,16.2%,?,-6.8%
COc1ccc(CCNC(=O)C2CCN(C(=O)c3ccc(Br)cc3)CC2)cc1,0.0%,-8.6%,?,-17.3%,?,10.5%
CCOC(=O)c1cc(-c2ccccc2)n(-c2cccc(C(=O)Nc3cccc(C)c3)c2)c1C,-20.6%,nt,?,nt,23.1µM*,-13.7%
CCOc1ccccc1N1CC(c2nc3ccccc3n2CCCOc2ccccc2)CC1=O (centres undefined),-11.9%,nt,-23.8%,nt,?,3.0%
COc1ccc(-n2nnnc2C(c2ccccc2)N2CCN(C/C=C/c3ccccc3)CC2)cc1 (centres undefined),-31.0%,?,20.6µM*,?,?,?
O=C(CCS(=O)(=O)c1ccccc1)Nc1ccc2c(c1)OCO2,-11.5%,9.5%,12.6%,-2.7%,-1.3%,-1.6%
CCc1ccc(-c2nc(CN3CCCC(C(=O)NCCc4ccc(OC)c(OC)c4)C3)c(C)o2)cc1 (centres undefined),-49.4%,-29.6%,23.1µM*,?,13µM*,0.0%
CCn1c(=N)c(C(=O)NC2CCCCC2)cc2c(=O)n3cc(C)ccc3nc21,3.6%,nt,6.1%,nt,4.4%,11.6%
O=C(NCCC1=CCCCC1)C1CCN(S(=O)(=O)c2ccc(Br)s2)CC1,-36.2%,4.6%,20.6µM*,4.4%,20.6µM*,-26.9%
